Assay results published in PubChem BioAssay AID2315 (National Center for Advancing Translational Sciences (NCATS), 2010).
Among all 290,000 compounds or so, about 27,000 (9.3%) were called active. The entries come from a sample that favours actives as a whole. Values without a mark were called inactive. Cut-off read from the data, not from the text of the source: active = inhibition mostly above about 28% (no sharp cut-off); inactive = mostly below about 43%.

Assay: A qHTS for Small Molecule Inhibitors of Shiga Toxin; note: 0% is about no effect
Conditions: Vero cells, Shiga toxin protein synthesis inhibition reporter; at 38.7 µM, active compounds read high

Structure (SMILES) | inhibition
Cc1cccc([C@@H]2[C@@H]3C(=O)N(C)C(=O)[C@@H]3[C@@H]3C(=O)Nc4ccccc4C(=O)N23)c1 | -2.83%
Cc1cc(NC(=O)CSc2nc(=O)cc(N)n2-c2ccc(F)cc2)no1 | 9.91%
COc1ccccc1C(=O)Nc1ccnn1C1CCN(Cc2cnn(C)c2)CC1 | 14.1%
O=[N+]([O-])c1ccc(NC(=S)N2CCN(c3ccccn3)CC2)cc1 | -11.7%
CSc1ccc(/C=N/NC(=O)c2cccc(Cl)c2)cc1 | 4.92% (active)
CC(=O)N1c2ccc(S(=O)(=O)N3CCC(C(=O)NC4CCCC(C)C4C)CC3)cc2CC1C (stereo not drawn) | -3.25%
Cc1ccccc1CSCCNC(=O)c1ccc(N(C)S(=O)(=O)c2ccccc2)cc1 | -13.5%
O=C(O)CS/C(=C\c1ccc(F)cc1)c1nc2ccccc2s1 | 121% (active)
O=C(Nc1ccccc1)N1CCN(C(=O)Nc2ccccc2)CC1 | 14.4%
Cc1cccc(C(=O)Nc2ccccc2N2CCN(c3ccc(F)cc3)CC2)c1 | -3.83%
CCc1nnc(NC(=O)c2cccc(S(=O)(=O)N(C)c3ccc(OC)cc3)c2)s1 | -10.6%
Cc1onc(C(=O)NCc2ccc(F)cc2)c1[N+](=O)[O-] | 15.4%
CC(=O)c1c(Nc2ccccc2)sc(C(=O)c2ccccc2)c1C | -8.12%
O=C(NCCc1ccc2c(c1)OCCO2)c1cc2ccccc2o1 | 5.6%
Cc1cc(C)c(OCC(=O)N(Cc2cccs2)C2CCS(=O)(=O)C2)c(C)c1 (stereo not drawn) | 12.7%
COc1ccc(CCNC(=O)CSc2nnc(CNC(=O)c3cccs3)o2)cc1OC | -18.8%
Cc1ccc2c(c1)N(S(=O)(=O)c1cc(-c3cc(C)no3)ccc1C)CCO2 | 18.2%
COc1ccc(-c2nc3ccccc3n2CCC(C)C)cc1OC | -2.89%
Cc1cc(C)nc(SCC(=O)c2ccc(Cl)cc2)n1 | -6.93%
O=C(NCCC1=CCCCC1)C1CCN(Cc2cnn(-c3ccccc3)c2-n2cccc2)CC1 | 31%
O=C(Nc1ccc(N2CCOCC2)c(Cl)c1)c1ccc(S(=O)(=O)N2CCOCC2)cc1 | -13.3%
CC(OC(=O)c1ccccc1N1C(=O)C2C3CCC(C3)C2C1=O)C(=O)c1ccccc1 (stereo not drawn) | 5.16%
CCN1CCN(c2ccc(S(=O)(=O)N3CCCCC3)cc2NC(=O)Cc2c(Cl)cccc2Cl)CC1 | 42.5% (active)
COc1cc(OC)cc(C(=O)Nc2ccc(-c3nc4ccccc4o3)c(O)c2)c1 | 35.4%
CCCCSc1nnc(-c2ccc(C)cc2)o1 | 63.2% (active)

Structure (SMILES) | inhibition
C/C(=N\Nc1cccc(C(=O)O)c1)c1ccc2c(c1)Nc1ccccc1S2 | 77.7% (active)
CC(=O)N/C(=N/c1nc(C)cc(C)n1)Nc1ccc(F)cc1F | -13.6%
O=c1ccc2cc(S(=O)(=O)Nc3ccccc3F)ccc2o1 | -8.1%
CC(=O)NCCc1ccc(S(=O)(=O)Nc2ccc(C)c(S(=O)(=O)N3CCOCC3)c2)cc1 | -1.5%
Cc1cc(OC(=O)c2ccc(OC(C)C)cc2)c([N+](=O)[O-])c(=O)[nH]1 | 13%
Cc1nn(CC(=O)N/N=C/c2ccc(F)cc2)c(C)c1[N+](=O)[O-] | -12.8%
Cc1nc(N2CCCCC2)sc1C=O | 17.8%
O=c1cc(-c2ccc(O)cc2)oc2c([C@@H]3O[C@H](CO)[C@@H](O)[C@H](O)[C@H]3O)c(O)cc(O)c12 | 18.1%
CC(C)C(=O)Nc1cccc(C(=O)Nc2ccc3c(c2)OCO3)c1 | 143% (active)
O=C1NC(c2ccncc2)Nc2sc3c(c21)CCCC3 (stereo not drawn) | 64.1% (active)
Cc1ccc(C)c(S(=O)(=O)N2CCCOC2CNC(=O)C(=O)NC2CCCCC2)c1 (stereo not drawn) | 20.6%
Cc1cccc2sc(N(CCCN(C)C)C(=O)CCS(=O)(=O)c3ccccc3)nc12 | 6.64%
O=C(O)CC(CC(=O)N1CCOCC1)c1ccccc1 (stereo not drawn) | -6.69%
Cc1ccc(S(=O)(=O)N2CCN(C(=O)COC(=O)c3c(C)noc3C)CC2)c(C)c1 | -4.13%
CC(C)c1c(C(=O)N/N=C/c2ccccc2C(=O)O)nnn1-c1nonc1N | 0.546%
CCOC(=O)c1c(C)[nH]c(C(=O)COc2ccc3c(c2)OCO3)c1C | 17.2%
O=C(Nc1ccon1)c1cccc(Cl)c1 | 5.52%
Cc1cc(C)cc(NC(=O)CCN2C(=O)c3ccccc3C2=O)c1 | -3.25%
CCOc1cc(C(=S)N2CCOCC2)ccc1O | -8.19%
CC(=O)Nc1ccc(-c2csc(NC(=O)Nc3ccccc3)n2)cc1 | 42%
O=C(c1cccc(-n2cccc2)c1)N1CCN(S(=O)(=O)c2ccc(F)cc2)CC1 | -1.04%
COc1cc(OC)cc(C(=O)NCCCn2ccnc2)c1 | 13.8%
COC(=O)c1sc2ncccc2c1OCc1ccc(Cl)cc1Cl | 6.72%
CC(C)[C@H](NC(=O)N1CCn2c1nc1ccccc12)C(=O)NCCc1ccccc1 | 31.8%
CCn1c(C)cc(=O)cc1-c1ccc(Cl)cc1 | -5.82%

Structure (SMILES) | inhibition
CC(C)(C)OC(=O)N1CCC(C(=O)NNC(=O)c2ccc(Cl)cc2Cl)CC1 | 5.93%
c1ccc(-c2cn3cccnc3n2)cc1 | 58.5% (active)
COc1cc(/C=N/n2c(C)n[nH]c2=S)ccc1OCc1ccccc1 | -16.6% (active)
CCOc1cc(CN2CCCC(CO)(Cc3ccc(F)cc3F)C2)ccc1OC (stereo not drawn) | 1.36%
Cc1ccc(C2CCN(C(=S)Nc3cccc(Cl)c3)C2)cc1 (stereo not drawn) | 47.7% (active)
Cc1cccc(NC(=S)NC(=O)c2ccc(Br)o2)c1 | 105% (active)
CCCOc1ccc(CNC(=O)C2CCN(c3nn4c(=O)cc(C)nc4s3)CC2)cc1 | -3.64%
CS(=O)(=O)c1ccc(-c2nnn(CC(=O)Nc3ccc4c(c3)OCCO4)n2)cc1 | 20.6%
COc1ccc(CCNC(=O)C(=O)NCc2ccccc2C)cc1OC | -10.9%
CCn1nnnc1SCC(=O)c1ccc(C)cc1C | 77.4% (active)
O=C(Nc1ccc2oc(-c3ccc4ccccc4c3)nc2c1)c1cccs1 | 80.9% (active)
CCC(C)(C)n1nnnc1C(c1ccc(OC)c(OC)c1)N1CCN(C(=O)c2ccco2)CC1 (stereo not drawn) | -11.9%
Nc1nonc1-n1nnc(C(=O)N/N=C/c2c[nH]c3ccccc23)c1-c1ccccc1 | -17%
COCCCN1C(=O)c2ccc(C(=O)OCC(=O)NCc3ccccc3OC)cc2C1=O | 9.09%
COc1ccc(C(=O)NC(=S)N2CCNC(=O)C2CC(=O)OC(C)C)cc1 (stereo not drawn) | -13.5%
CCOc1ccc(N(CC(=O)NCC2CCCO2)S(=O)(=O)c2ccc(C)cc2)cc1 (stereo not drawn) | -4.82%
CCOC(=O)c1ccc(NC(=S)N2CCCC2)cc1 | 8.67%
Cc1cccc(-c2nnc(SCC(=O)O)n2Cc2ccccc2)c1 | -7.35%
COc1ccccc1CSc1nc2ccccc2[nH]1 | 71.9% (active)
COc1ccc(C(=O)NCCSc2ccccc2C)cc1 | 47.6% (active)
N#Cc1ccccc1NC(=O)c1ccc2c(c1)OCO2 | 22.7%
N#C/C(=C\c1cccnc1)C(=O)Nc1ccc(SC(F)F)cc1 | 36.4%
Cc1cc(Cl)ccc1C(=O)C1CCCN(C(=O)c2nonc2C)C1 (stereo not drawn) | -11%
CCCCNC(=O)CSc1nnc(-c2ccco2)n1C | -13.5%
CC(=O)NS(=O)(=O)c1ccc(NC(=O)C2C3C=CC(C3)C2C(=O)O)cc1 (stereo not drawn) | -8.78%

Structure (SMILES) | inhibition
Cc1ccc(C(=O)Cn2cc([N+](=O)[O-])nc2C)cc1 | -7.99%
O=C(CCc1ccccc1)Nc1cccc(-c2nnc(-c3ccco3)o2)c1 | 19.4%
CN(C)c1ccc(C(CC(=O)O)C(=O)O)cc1 (stereo not drawn) | 73.8% (active)
Cc1ccccc1OCC(=O)NNC(=O)c1cc(S(=O)(=O)N(C)C)ccc1N1CCCC1 | -3.25%
Cn1c2ccccc2c(=O)c2c(=O)n(Cc3ccco3)c(COc3ccccc3)nc21 | 8.54%
O=C(CN1C(=O)NC2(CCCCC2)C1=O)NCCc1c[nH]c2ccccc12 | -14%
O=C1/C(=C/c2cccs2)SC(=S)N1C1CCS(=O)(=O)C1 (stereo not drawn) | -16.1%
COc1ccc(NC(=O)N2CCCC(c3nc(-c4ccc(F)cc4)no3)C2)cc1 (stereo not drawn) | 96% (active)
CCCNC(=O)c1ccc(Cl)c(Cl)c1 | -6.36%
O=C1c2ccccc2C(=O)N1CCCc1nc(-c2ccccc2)no1 | 8.99%
O=C(/C=C/c1ccccc1)c1ccoc1 | 26%
CC(C)(C)c1ccc(C(=O)CSc2ncn[nH]2)cc1 | 63.4% (active)
Cc1cc(NC(=O)Nc2ccccc2[N+](=O)[O-])no1 | 28.7%
CC1CCN(C(=O)C2CCN(S(=O)(=O)N3CCC4(CC3)OCCO4)CC2)CC1 | -15.9%
COc1cccc(/C=N/Nc2ccc(Cl)nn2)c1 | 25.9%
O=C(Nc1ccc(C2CC2(Cl)Cl)cc1)c1cccc([N+](=O)[O-])c1 (stereo not drawn) | 76.3% (active)
CC(C)CNC(=O)COC(=O)/C=C/c1ccco1 | -5.59%
NC(=O)c1oc2ccccc2c1NC(=O)CS(=O)(=O)c1ccccc1 | 12.2%
O=C(Nc1ncc([N+](=O)[O-])s1)C1COc2ccccc2O1 (stereo not drawn) | 93.4% (active)
O=C(N/N=C/c1ccccc1O)/C(=C/c1ccccc1)CCO | 51.6% (active)
O=C(NCc1ccco1)c1cc2sccc2n1Cc1ccc(F)cc1 | 59.6%
O=C(c1ccc(F)cc1)N1CCCC(c2nc(-c3cccs3)no2)C1 (stereo not drawn) | 16.4%
Cc1nccn1CCCNC(=O)CC1C(=O)NCCN1Cc1ccc(Cl)c(F)c1 (stereo not drawn) | -1.1%
